# Assay results published in the supplement of paper PMC12669032.
# Unmarked numbers belong to inactive results.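 The calls were made as follows: active = AUC reduced over 20% with Padj below 0.05 in at least 2 of 3 replicates; inactive = otherwise.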
# Experiments:
# [1] = system: Roseburia intestinalis; assay: growth AUC relative to DMSO control (median of replicates) (fraction); higher = more growth (less inhibition), active = hit call of the paper; settings: 20 µM; 24 h
# Procedure, shortened: (§1)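 Each value is the median of three biological replicates, grown on separate days, of a gut bacterial monoculture incubated anaerobically at 37 °C in mGAM with 20 µM compound (1% DMSO). Cultures started at OD600 0.05 and were read at OD600 hourly for 24 h, with the minimum OD set to 0. Area under the growth curve was normalised to the plate median of solvent-only wells, or to row and column medians on the industrial chemical plate.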
# [2] = system: Streptococcus salivarius; assay: as above; settings: 20 µM; 24 h
# Procedure, shortened: as §1
SMILES,growth AUC [1],growth AUC [2]
Nc1ccc(Cc2ccc(N)c(Cl)c2)cc1Cl,1.1,1.09
O=[N+]([O-])c1ccccc1,0.963,1.01
O=C(O)c1c(Cl)ccc2cc(Cl)cnc12,0.978,1.05
O=[N+]([O-])C(Br)(CO)CO,0.964,0.967
CC1(C)C(/C=C(\Cl)C(F)(F)F)C1C(=O)OC(C#N)c1cccc(Oc2ccccc2)c1 (stereo not given),0.952,0.981
O=C(O)COc1cc(Cl)c(Cl)cc1Cl,0.966,1.02
CC1CNC(=S)N1 (stereo not given),1.02,1
CC1(C)[C@H](C=C(Cl)Cl)[C@H]1C(=O)OCc1c(F)c(F)cc(F)c1F,0.946,1.02
CNC(=O)Oc1cc(C)c(N(C)C)c(C)c1,0.962,0.961
Nc1ccc(Cl)cc1,0.963,1.01
c1cc2c3c(cccc3c1)CC2,0.998,1.01
CCc1nn(C)c(C(=O)NCc2ccc(Oc3ccc(C)cc3)cc2)c1Cl,0.924,0.986
[Cl][Sn]([c]1ccccc1)([c]1ccccc1)[c]1ccccc1,0.0424 (active),0.859
CCCN(CCC)c1c([N+](=O)[O-])cc(S(N)(=O)=O)cc1[N+](=O)[O-],0.961,0.985
CCCCCCCCCCCCCN1CC(C)OC(C)C1 (stereo not given),0.937,1.01
N#Cc1nn(-c2c(Cl)cc(C(F)(F)F)cc2Cl)c(N)c1S(=O)(=O)C(F)(F)F,0.965,0.548 (active)
CCCOCCN(C(=O)CCl)c1c(CC)cccc1CC,0.947,0.952
CCOC(=O)N(C)C(=O)CSP(=S)(OCC)OCC,1.03,1
O=C1C2(Cl)C3(Cl)C4(Cl)C(Cl)(Cl)C5(Cl)C3(Cl)C1(Cl)C5(Cl)C24Cl (stereo not given),0.0478 (active),0.0301 (active)
C=CCOC(=O)C(C)(C)OC(=O)c1cc(-n2c(=O)cc(C(F)(F)F)n(C)c2=O)ccc1Cl,0.994,0.98
CCOP(=S)(OCC)SCS(=O)CC (stereo not given),0.995,0.976
ClCC(Br)CBr (stereo not given),1,0.973
Fc1ccc(C2(Cn3cncn3)OC2c2ccccc2Cl)cc1 (stereo not given),1.03,0.966

SMILES,growth AUC [1],growth AUC [2]
O=C(O)CCCOc1ccc(Cl)cc1Cl,0.966,0.969
Cc1cc(C)c(C2=C(OC(=O)CC(C)(C)C)C3(CCCC3)OC2=O)c(C)c1,0.989,0.991
Cc1[nH]c(=O)n(C(C)(C)C)c(=O)c1Cl,0.986,1.02
O=C(NC(=O)c1c(F)cccc1F)Nc1ccc(Cl)c(Oc2ncc(C(F)(F)F)cc2Cl)c1,1,1.02
O=C(O)c1cc(Oc2ccc(C(F)(F)F)cc2Cl)ccc1[N+](=O)[O-],0.963,0.987
CCCCN(CCCC)N=O,1,1.01
NC(=S)c1c(Cl)cccc1Cl,1,0.943
CNC(=O)O/N=C/C(C)(C)S(C)(=O)=O,1.02,1.04
CC(C)Nc1nc(Cl)nc(NC(C)C)n1,0.962,0.99
Cc1cc(C(C#N)c2ccc(Cl)cc2)c(Cl)cc1NC(=O)c1cc(I)cc(I)c1O (stereo not given),0.15 (active),0.0175 (active)
CC(C)C1(C)N=C(c2nc3ccccc3cc2C(=O)O)NC1=O (stereo not given),1.03,0.935
C/C(=N/Nc1nc(C)cc(C)n1)c1ccccc1C,0.715 (active),0.999
CS(=O)(=O)c1ccc(C(=O)C2C(=O)CCCC2=O)c(Cl)c1COCC(F)(F)F,0.964,0.974
CC(=O)O.NC(N)=NCCCCCCCCNCCCCCCCCN=C(N)N,0.039 (active),0.474 (active)
CCNc1nc(Cl)nc(NC(C)(C)C)n1,0.955,0.986
CN1CSC(=S)N(C)C1,1.03,0.983
CCCSP(=S)(OCC)Oc1ccc(SC)cc1 (stereo not given),1.06,0.93
Oc1ccc(C(c2ccc(O)cc2)(C(F)(F)F)C(F)(F)F)cc1,0.661 (active),0.85
CC1(C)C(/C=C(\Cl)c2ccc(Cl)cc2)C1C(=O)OC(C#N)c1ccc(F)c(Oc2ccccc2)c1 (stereo not given),1.07,1.03
CCNC(=O)NC(=O)/C(C#N)=N/OC,1.16,0.949
COCC(=O)N(c1c(C)cccc1C)[C@@H](C)C(=O)OC,0.997,0.999
CC(Cc1ccc(C(C)(C)C)cc1)CN1C[C@@H](C)O[C@@H](C)C1 (stereo not given in full),1.06,0.999
